Reference: ChEMBL document CHEMBL3988442, “University of Dundee, Small-Polar-MMV Screening Library” (2021)
Out of some 48,000 compounds screened, about 13,000 (27%) showed an effect of 50% or more. The list shows a part of the results.

system: Wolbachia pipientis; test: Anti-Wolbachia Cell-Based Screen; format: functional; set-up: scale not given: in the data most compounds retested in dose-response had high values; settings: 5 µM

| Compound | Percent Effect [%] |
| --- | --- |
| CCCC(=O)N1CCc2nc3cc(OC)c(OC)cc3c(=O)n2CC1 | 121.4 |
| CC(C)N(C)Cc1cnc2n1CCN(S(=O)(=O)c1ccccc1)C2.O=C(O)C(F)(F)F | 114.3 |
| COCCN1C(=O)[C@H]2CC[C@@H]1CN(Cc1nnc(-c3ccccc3)o1)C2 | 112.1 |
| CC(C)Oc1cccc(F)c1C(C(=O)O)N(C)Cc1ccon1 (stereo unspecified) | -4.815 |
| Cc1cc(C(=O)N2CCOC[C@H](Oc3cccnc3)C2)c(C(F)(F)F)o1 | 3.665 |
| O=C(O)C(F)(F)F.O=C(c1ccncc1)N1CC[C@H]2[C@H]1CCN2S(=O)(=O)C1CC1 | -0.5443 |
| c1cnn(CC2CN(Cc3noc(C4CC4)n3)CCO2)c1 (stereo unspecified) | -0.1842 |
| c1ccc2c3c([nH]c2c1)C(c1nn[nH]n1)CCC3 (stereo unspecified) | 118.9 |
| CN(Cc1ccco1)Cc1ccccc1CNC(=O)c1cc[nH]n1 | -6.684 |
| CCNC(=O)N1CCN(C(=O)c2cc(Cl)cc3cccnc23)CC1 | -12.31 |
| Cn1ccc(CN2CCC(NC(=O)Cc3ccccc3)CC2)cc1=O | -4.576 |
| Cc1nnc(CN(C)CCOc2cccc(Cl)c2)o1 | 6.512 |
| C/C=C(\C)CN1CCC2(CCC(=O)N2OCc2ccccc2F)CC1 | 2.227 |
| Cc1cc(C)n(CC2CCCCN2C(=O)c2ccc3c(c2)OCO3)n1 (stereo unspecified) | -4.429 |
| CCC(C)N(CC)C(=O)c1ccc2[nH]nnc2c1 (stereo unspecified) | 122.8 |
| O=C(c1cccnc1)N1CCc2[nH]nc(Nc3ccccc3)c2C1 | 125.3 |
| CCc1nc(CC)n(CC(=O)N(C)Cc2ccc(F)cc2)n1 | -4.811 |
| Cc1nn2c(N3CCC(C(N)=O)CC3)cc(-c3ccccc3)nc2c1C | 0.08495 |
| Cn1c(N)nnc1SCC1OCCc2ccccc21 (stereo unspecified) | -8.673 |
| CN(CC(=O)N1CC(Oc2ccccc2Cl)C1)Cc1ccncc1 | -2.119 |
| COCCNc1ncc(-c2cc(C)no2)c(-c2ccco2)n1 | 96.17 |
| Cc1cccc(OCC(=O)NS(=O)(=O)Cc2ccccc2)c1 | 1.498 |

| Compound | Percent Effect [%] |
| --- | --- |
| Cc1c(-c2ccncc2)n[nH]c1NC(=O)CCOC(C)C | -12.27 |
| CCc1ccc(CN2CCC(CNC(=O)c3ccc(C)nc3)C2)nc1 (stereo unspecified) | 20.32 |
| Cc1ccc(F)c(NS(=O)(=O)c2cc(C(=O)O)oc2C)c1 | 98.71 |
| COC(=O)CC(NC(=O)c1cccc(N2CCCC2=O)c1)c1cccs1 (stereo unspecified) | 6.294 |
| COc1cc(C(=O)N2CCCC(CNS(C)(=O)=O)C2)cc(OC)c1C (stereo unspecified) | 0.06204 |
| Cc1cc(C)n(CC2CCCCN2CC(=O)Nc2c(C)n[nH]c2C)n1 (stereo unspecified) | 1.6 |
| CN1CCOC(CNCCc2ccccn2)C1 (stereo unspecified) | -2.338 |
| CCC1COCCN1C(=O)CNC(=O)c1ccc2c(c1)CCC2 (stereo unspecified) | -1.675 |
| Cc1cc2cc(C(=O)N[C@@H]3CC[C@@H](N4CCNC(=O)C4)[C@@H]3O)ccc2o1 | 121.8 |
| Cc1cnn(CC2CCCN2C(=O)c2cccc3c2OCO3)c1 (stereo unspecified) | -6.859 |
| CN(Cc1ccccc1)C1(C(=O)O)Cc2ccccc2C1 | 1.396 |
| Cc1cccc(Nc2cc(C)nc(C3CCCCN3CC(N)=O)n2)n1 (stereo unspecified) | 123.2 |
| CC(Cn1cccn1)NCc1csc(-c2ccc(F)cc2)n1 (stereo unspecified) | 3.098 |
| CS(=O)(=O)N1CCCC12CCCN(c1nccs1)C2 (stereo unspecified) | 4.667 |
| CCC(O)CNC(=O)c1coc(COc2ccc3sc(C)nc3c2)n1 (stereo unspecified) | 7.295 |
| COCCn1c2c(ccc1=O)CCN(C(=O)CC1CC1)CC2 | 117 |
| CN(C)CCN1CC(C(=O)NCc2ccc(C#N)cc2)CC1=O (stereo unspecified) | -12.86 |
| COC[C@@]12CC[C@@H](N3CCOCC3)C[C@H]1CCN(c1nc(CO)cs1)C2 | -10.66 |
| CC(NC1(CNC(=O)C(C)(C)C#N)CCOCC1)c1ccccc1 (stereo unspecified) | -5.654 |
| CN(Cc1cccnc1)CC1CC12CCCC2 (stereo unspecified) | 103.1 |
| Cc1ccc(CNc2nc(O)cc(C3CC(=O)N(C)C3)n2)cc1 (stereo unspecified) | 96.21 |
| CN1CCc2nc(C3CCCN(C(=O)CC(C)(C)C)C3)ncc2C1 (stereo unspecified) | 119.8 |

| Compound | Percent Effect [%] |
| --- | --- |
| Cc1cc(C)n(CC2CCCCN2CCC(=O)Nc2cc(C)on2)n1 (stereo unspecified) | 105.6 |
| Fc1ccc(-c2nnc(CN3CCn4c(nnc4C4CC4)C3)o2)cc1 | -8.144 |
| COc1cc(NCCNC(=O)c2ccc3[nH]ccc3c2)cc(OC)c1 | -37.35 |
| COc1cccc(CN(C)C(=O)CCC(=O)c2ccc(Cl)cc2)c1OC | -4.229 |
| COCC(C)NC(=O)c1cc(Br)c2c(c1)OCCO2 (stereo unspecified) | -1.818 |
| CC1CCN(C(=O)C2CCCN(C(=O)Nc3ccccn3)C2)CC1 (stereo unspecified) | -1.039 |
| O=C(CCNC(=O)c1ccoc1)NCc1ccccc1F | 0.6342 |
| CCNC(=O)CNS(=O)(=O)Cc1cc(-c2ccccc2)no1 | -10.1 |
| COc1cccc(-c2c[nH]c(C3CCCN3)n2)c1.Cl.Cl (stereo unspecified) | -13.27 |
| CCc1ccc(CN2C[C@H](OCC(=O)N(C)C)[C@H]3COC[C@H]32)o1.O=C(O)C(F)(F)F | 117.7 |
| CC(C)C(=O)N1CCN(CC(O)c2cc(Cl)ccc2Cl)CC1 (stereo unspecified) | 10.47 |
| Cc1cc(C[C@@H]2COC[C@@H]2NC(=O)CCN2Cc3ccccc3C2)on1 | -14.09 |
| CC(C)C(=O)N1CCCN(C(=O)NC2CCc3ccccc3C2)CC1 (stereo unspecified) | 16.47 |
| CC(C)N(C)Cc1cc(=O)n2c(n1)CN(C(=O)c1ccc[nH]1)CCC2 | 99.67 |
| CN1C[C@H](O)C[C@H]1c1nc(-c2ccc(OC(F)(F)F)cc2)no1 | -6.164 |
| COc1cc(N2CCC3(CC(=O)N(Cc4csc(C)n4)C3)C2)ncn1 (stereo unspecified) | 116.5 |
| O=C(Cc1ccccc1)N1CCC2(CC1)CC(Nc1cnccn1)CO2 (stereo unspecified) | 117.3 |
| COCC(=O)N1CCCC(c2nc(N(C)C)ncc2-c2ccccc2)C1 (stereo unspecified) | 96.39 |
| O=C(c1ccccc1F)N1CC(c2nc(-c3ccc[nH]c3=O)no2)C1 | 1.982 |
| Cc1csc(N2CCN(Cc3ccn(C)c(=O)c3)CC2)n1 | 7.447 |
| O=C(C1CCCOC1)N1CCCc2ccccc21 (stereo unspecified) | -6.498 |
| CCC1(CO)CCCN(C(=O)c2cc(COc3ccccc3F)[nH]n2)C1 (stereo unspecified) | 110.4 |
